Compounds with a hit are over-represented: about 0.99% of the library has one in this group of screens.
L3MBTL1 block – blocks human L3MBTL1. Q9Y468. AlphaScreen L3MBTL1–H3K9me1 peptide binding. Potency, µM (doses to about 57.1 µM), for the others: at the highest dose activity, negative = inhibition, most hits filed as inhibitors. 230,000 tested, 0.66% active. AID 485360; note: % is set by controls: 0 for no effect and ±100 for the full control effect; nearly all actives have a fitted effect of over 60% in size
Target sequence (Q9Y468 whole entry, looked up): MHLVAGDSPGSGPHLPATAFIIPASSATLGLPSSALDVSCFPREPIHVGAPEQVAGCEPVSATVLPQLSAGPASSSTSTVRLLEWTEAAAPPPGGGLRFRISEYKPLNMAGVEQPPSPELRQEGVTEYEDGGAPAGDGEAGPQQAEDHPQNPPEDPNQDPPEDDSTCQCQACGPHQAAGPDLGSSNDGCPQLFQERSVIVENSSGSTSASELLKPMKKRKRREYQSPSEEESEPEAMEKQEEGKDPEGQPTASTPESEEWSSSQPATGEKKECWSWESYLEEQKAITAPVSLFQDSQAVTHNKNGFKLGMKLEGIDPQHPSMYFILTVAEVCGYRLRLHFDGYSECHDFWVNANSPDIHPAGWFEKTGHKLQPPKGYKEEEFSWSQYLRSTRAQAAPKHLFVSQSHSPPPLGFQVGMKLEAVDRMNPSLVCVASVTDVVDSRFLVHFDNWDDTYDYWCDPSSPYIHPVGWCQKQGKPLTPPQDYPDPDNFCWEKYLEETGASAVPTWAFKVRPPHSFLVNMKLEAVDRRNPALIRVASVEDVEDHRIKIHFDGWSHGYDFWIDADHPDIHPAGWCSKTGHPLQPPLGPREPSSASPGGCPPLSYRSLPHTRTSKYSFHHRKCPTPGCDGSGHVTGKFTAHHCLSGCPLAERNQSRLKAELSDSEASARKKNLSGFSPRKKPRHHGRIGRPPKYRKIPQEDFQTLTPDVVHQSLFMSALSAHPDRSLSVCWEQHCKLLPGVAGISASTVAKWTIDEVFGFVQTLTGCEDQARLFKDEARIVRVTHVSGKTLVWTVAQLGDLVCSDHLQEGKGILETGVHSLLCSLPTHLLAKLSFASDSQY
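L3MBTL1 50 nM + b-AHA-H3(1-15)K9me1 75 nM, 30 min RT; compound added, 30 min RT; streptavidin donor/Ni-chelate acceptor beads 10 ug/mL each final, 30 min RT dark; AlphaScreen read.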
WRN helicase inh-1 – inhibitors of human WRN helicase. Q14191. WRN helicase unwinding, fluorescent forked duplex, kinetic. AID 651768. 360,000 tested, 0.46% active. Potency, µM (highest dose often 114 µM), for the others: top-dose activity change, negative = inhibition, most hits filed as inhibitors; note: % is set by controls: 0 for no effect and ±100 for the full control effect; nearly all actives have a fitted effect of over 55% in size
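Kinetic red-fluorescence monitoring (525/598 nm) tracks WRN helicase activity after 100 nM fluorophore-quencher forked duplex and 2 mM ATP are added to 20 nM enzyme pretreated 15 min at room temperature with compound.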
RECQ1 helicase – blocks DNA unwinding by human RECQ1. P46063. RECQ1 DNA unwinding, red fluorescence kinetic read. Potency, µM (doses to about 57.3 µM), without a hit: at the highest dose activity, negative = inhibition, usual class: inhibitors. 240,000 tested, 0.54% active. AID 2549;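 note: plate controls were vehicle for no effect and no enzyme for full effect; nearly all actives have a fitted effect of over 30% in size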
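50 nM RECQ1T1 preincubated 15 min with compound in Tris pH 8.0 buffer with MgCl2, DTT, Tween-20 and 2.5 ug/ml poly(dI-dC); started with 200 nM TAMRA/BHQ-2 forked duplex and 2 mM ATP. Unwinding read as fluorescence (525/598 nm), two reads 2 h apart.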
FEN1 inh-1 – blocks human flap endonuclease 1 | P39748 | Recombinant FEN1 flap cleavage, fluorescence, 15 min | Potency, µM (doses to about 114 µM), for inactives: top-dose activity change, negative = inhibition, hits mostly inhibitors | 390,000 tested, 0.35% active; note: % is set by controls: 0 for no effect and ±100 for the full control effect; nearly all actives have a fitted effect of over 65% in size
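Enzyme 10 nM, 15 min RT preincubation with compound; start with substrate 50 nM final; reads at 0 and 15 min; qHTS titration, four-parameter Hill fit.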
BLM helicase inh-1 – inhibitors of human Bloom syndrome helicase BLM | P54132 | recombinant BLM DNA unwinding, fluorescence dequenching | Potency, µM (doses to about 56.1 µM), for inactives: top-dose activity change, negative = inhibition, usual class: inhibitors | 350,000 tested, 0.2% active | AID 2528;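 note: plate controls were vehicle for no effect and no enzyme for full effect; nearly all actives have a fitted effect of over 35% in size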
FEN1 inh-2 – FEN1 inhibition, cherry-pick retest | shares compounds with FEN1 inh-1 | FEN1 flap cleavage, TAMRA/BHQ2 fluorogenic DNA substrate | Potency, µM, most hits filed as inhibitors | 880 tested, 79% active | AID 720498; note: nearly all actives have a fitted effect of over 60% in size
WRN helicase inh-2 – WRN helicase inhibition, cherry-pick retest; 610 tested, 63% active; WRN helicase DNA unwinding, fluorescence kinetic; AID 720497; Potency, µM (doses to about 57.1 µM), inactives show at the top dose activity, negative = inhibition, most hits filed as inhibitors; shares compounds with WRN helicase inh-1; note: nearly all actives have a fitted effect of over 65% in size
TO displacement – counter-screen for WRN helicase inhibitors: DNA binding | 610 tested, 10% active | Potency, µM (top dose mostly 57.1 µM), for inactives: at the highest dose activity change, negative = inhibition, hits mostly inhibitors | shares compounds with WRN helicase inh-1 | AID 720499 | thiazole orange DNA binding displacement, fluorescence;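 note: drop in dye fluorescence marks compound binding to DNA; % is set by controls: 0 for no effect and ±100 for the full control effect; nearly all actives have a fitted effect of over 60% in size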
BLM helicase inh-2 – blocks human BLM helicase in WRN counterscreen; Potency, µM (top dose mostly 57.1 µM), without a hit: at the top dose activity change, negative = inhibition, usual class: inhibitors; shares compounds with WRN helicase inh-1; 610 tested, 60% active; Recombinant BLM helicase DNA unwinding, red fluorescence; note: nearly all actives have a fitted effect of over 60% in size
Numbers without * were called inactive; [ ] = remark or other dose. Calls come from the whole dose curve; as a rule, active = well fitted curve in the direction sought with a large enough effect; inconclusive = small, poorly fitted or top-dose-only effect, or another doubt; inactive = no such curve, though single readings can be large; an effect the other way counts as inactive or inconclusive. Potency is the fitted concentration of half-maximal effect.

What do the screens show for `O=C(N/N=C/c1ccc(-c2ccc(Cl)c(C(=O)O)c2)o1)c1cc2c(ccc3ccccc32)o1`?
WRN helicase inh-1: 20µM*; RECQ1 helicase: 3%; FEN1 inh-1: 40µM*; BLM helicase inh-1: -1%; FEN1 inh-2: 21*

How did COc1ccc(-c2ccc3ncnc(NCCc4cnc[nH]4)c3c2)cc1OC do in these assays?
FEN1 inh-2: 30*

How did COc1cc(/C=N/Nc2nnc3c(n2)[nH]c2ccccc23)ccc1O do in these assays?
L3MBTL1 block: 16%; WRN helicase inh-1: inconclusive; RECQ1 helicase: -6%; FEN1 inh-1: -11%; BLM helicase inh-1: -7%; WRN helicase inh-2: inconclusive; TO displacement: -14%; BLM helicase inh-2: inconclusive

How did O=C1c2ccccc2C(=O)c2c1cccc2N(CCO)CCO do in these assays?
L3MBTL1 block: -17%; WRN helicase inh-1: -9%[57.1 µM]; FEN1 inh-1: -21%; BLM helicase inh-1: -6%

What do the screens show for `COc1ccc(OC)c(C(=O)CN2C(=O)N(c3ccc(C)cc3)S(=O)(=O)c3ccccc32)c1`?
FEN1 inh-1: 15%; BLM helicase inh-1: -4%

Results for CC1=C(SCc2ccccc2)C(=O)c2ccccc2C1=O ?
WRN helicase inh-1: inconclusive; FEN1 inh-1: inconclusive; WRN helicase inh-2: inconclusive; TO displacement: inconclusive; BLM helicase inh-2: 24µM*

What do the screens show for `CCS(=O)(=O)c1c([N+](=O)[O-])ncn1C`?
L3MBTL1 block: 3%; WRN helicase inh-1: -3%; RECQ1 helicase: 2%; FEN1 inh-1: -2%; BLM helicase inh-1: inconclusive

Results for CC12CN3CCN(CC(C3)C1(O)CN1CCOCC1)C2 (centres undefined) ?
L3MBTL1 block: 2%; WRN helicase inh-1: -5%; RECQ1 helicase: 8%; FEN1 inh-1: 0%; BLM helicase inh-1: -2%

How did O=C(O)C(c1ccccc1)N1C(=O)/C(=C\c2ccc(-c3ccc(Br)cc3)o2)SC1=S (centres undefined) do in these assays?
WRN helicase inh-1: inconclusive; FEN1 inh-1: 20µM*; BLM helicase inh-1: 32µM*; FEN1 inh-2: 76*

How did COc1cc(-c2ccc3ncnc(NCc4nc(C)cs4)c3c2)cc(OC)c1OC do in these assays?
FEN1 inh-2: inconclusive

Results for Cc1ccc(-c2nc3s/c(=C\c4ccco4)c(=O)n3n2)cc1 ?
L3MBTL1 block: inconclusive; WRN helicase inh-1: -15%[57.1 µM]; RECQ1 helicase: -23%; FEN1 inh-1: -5%; BLM helicase inh-1: -10%

What do the screens show for `COc1ccc2c(C)nc(Nc3nc(-c4ccccc4)cc(=O)[nH]3)nc2c1`?
L3MBTL1 block: -10%; WRN helicase inh-1: inconclusive; RECQ1 helicase: -1%; FEN1 inh-1: -19%; BLM helicase inh-1: -24%

Results for ON(CCc1ccccn1)Cc1ccccc1 ?
WRN helicase inh-1: -3%; FEN1 inh-1: 10%

Results for COc1cc(NS(=O)(=O)c2ccc(NC(=S)NC(=O)/C=C/c3ccco3)cc2)ncn1 ?
L3MBTL1 block: inconclusive; WRN helicase inh-1: 14µM*; RECQ1 helicase: inactive; FEN1 inh-1: 13µM*; BLM helicase inh-1: 3%; FEN1 inh-2: 60*; WRN helicase inh-2: 15µM*; TO displacement: -22%; BLM helicase inh-2: 15µM*

How did O=C(/C=C/c1ccco1)NC(=S)Nc1cccc(C(=O)O)c1 do in these assays?
WRN helicase inh-1: 20µM*; FEN1 inh-1: 18µM*; BLM helicase inh-1: 47%; FEN1 inh-2: 67*; WRN helicase inh-2: 22µM*; TO displacement: -7%; BLM helicase inh-2: inconclusive

What do the screens show for `CSc1cccc(Nc2cc(C(=O)NCCCN(C)c3ccccc3)c3ccccc3n2)c1`?
FEN1 inh-1: -22%; BLM helicase inh-1: -8%

What do the screens show for `O=C(CN1C(=O)N/C(=C\c2ccccc2OCc2ccc(C(=O)O)cc2)C1=O)Nc1ccccc1F`?
WRN helicase inh-1: inconclusive; FEN1 inh-1: inconclusive; BLM helicase inh-1: -23%; FEN1 inh-2: 60*

Results for O=[N+]([O-])c1ccc(N/N=C/C=C/c2ccco2)cc1 ?
WRN helicase inh-1: 2%; FEN1 inh-1: -1%

How did CCN(CC)CCCNc1nc2cc(OC)c(OC)cc2c2nc(-c3ccccc3)nn12 do in these assays?
WRN helicase inh-1: 35µM*; RECQ1 helicase: inconclusive; FEN1 inh-1: 13µM*; BLM helicase inh-1: 16%; FEN1 inh-2: 6.7*; WRN helicase inh-2: 17µM*; TO displacement: -9%; BLM helicase inh-2: 25%

Results for COc1ccc(NC(=O)C(Cl)=C(Cl)Cl)cn1 ?
L3MBTL1 block: 20%; WRN helicase inh-1: 4%; RECQ1 helicase: -14%; FEN1 inh-1: 11%; BLM helicase inh-1: -10%

What do the screens show for `Cc1nc(C)c(/C(O)=C/c2nc3ccccc3oc2=O)s1`?
L3MBTL1 block: -15%; WRN helicase inh-1: -21%; RECQ1 helicase: -1%; FEN1 inh-1: 11%; BLM helicase inh-1: -2%

Results for Cc1cc(C)nc(SCCN2CCCCC2)n1 ?
WRN helicase inh-1: -3%; FEN1 inh-1: 4%

Results for COc1cccc(NC(=O)CN(C)C(=O)c2c(-c3c(F)cccc3Cl)noc2C)c1 ?
L3MBTL1 block: -2%; WRN helicase inh-1: -1%; FEN1 inh-1: -3%

Screening data (PubChem)
